# Several values for one entry are separate records, joined by “and”; a condition that tells them apart may be missing. Equal entries are not always repeated. Inconclusive results are not listed. Activity calls are given as the source filed them. Unless noted, the call rests on the fitted dose curve; in most records, active means well fitted curve in the direction sought with a large enough effect; inconclusive means small, poorly fitted or top-dose-only effect, or another doubt; inactive means no such curve, though single readings can be large; an effect the other way counts as inactive or inconclusive.
# Key:
# [1] = qHTS Assay for Lipid Storage Modulators (AID 1519; calls by dose curve; on activity change, negative = inhibition: on the % scale 0 is the no-effect control and ±100 the full control effect); settings: Drosophila S3 cells, BODIPY lipid droplet/cell ratio, laser cytometry, cells loaded with oleic acid
# Method in brief: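 Cells seeded at 5,000 per well were treated with compounds over a concentration series and loaded with oleic acid (400 uM, as added). Lipid droplet fluorescence (488 nm excitation, 500-530 nm channel) was read by laser-scanning cytometry and normalized to 20 uM Triacsin C.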
# [2] = Validation of Assay for Modulators of Lamin A Splicing (AID 1459; active means well fitted curve in the direction sought with a large enough effect in the signal ratio; the % refers to the signal ratio;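 further: cells exposed to compound for two days before reading; 0% is about no effect; ratio rise marks activators and ratio drop marks inhibitors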); settings: Lamin A splicing dual RFP/GFP fluorescence reporter; series mostly up to 9.22 µM
# Method in brief: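 S3 HeLa cells stably expressing a lamin A-EGFP splicing minigene and DsRed2 were seeded at 600 cells/well in Opti-MEM with 2% FBS, pin-dosed, and incubated 48 hrs at 37 °C, 5% CO2. Laser-scanning cytometry (488 nm) gave GFP/RFP total intensity ratio.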
# [3] = Counterscreen for APE1 Inhibitors: Fluorescent Dye Displacement Validation Assay (AID 1707); settings: fluorescent dye displacement from DNA; series mostly up to 57.1 µM;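 further: plate controls were ThO with dsDNA and no compound for no effect and ThO without dsDNA for full effect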
# Method in brief: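 Compounds are scored by their ability to displace Thiazole Orange (250 nM) from a 50 nM TAMRA-tagged duplex bearing a tetrahydrofuran abasic site. Buffer is 50 mM Tris-HCl pH7.5, 50mM NaCl, 2 mM MgCl2, 0.01% Tween-20.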
# [4] = target: Endonuclease 4 (Escherichia coli (strain K12)) (UniProt P0A6C1); assay: Counterscreen for APE1 Inhibitors: qHTS Validation Assay for Inhibitors of Endonuclease IV (AID 1708); further: on the % scale 0 is the no-effect control and ±100 the full control effect; settings: E. coli endonuclease IV, DNA cleavage fluorescence; series mostly up to 57.1 µM
# Method in brief: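 Enzymatic AP-site incision assay using a double-stranded THF substrate labelled with TAMRA and BHQ-2; released fluorescence signals activity. Enzyme 2 nM, substrate 50 nM, 15 min compound preincubation.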
# [5] = qHTS for differential inhibitors of proliferation of Plasmodium falciparum line 7G8 (AID 1815); settings: Plasmodium falciparum 7G8 proliferation inhibition; series mostly up to 28.7 µM;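 further: parasite growth measured after three days of incubation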; further: potency means the concentration at half of the fitted maximal effect;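 on activity change, negative = inhibition: plate controls were vehicle wells for no effect and reference inhibitor wells for full effect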
# [6] = qHTS for differential inhibitors of proliferation of Plasmodium falciparum line GB4 (AID 1816); settings: Potency: Plasmodium falciparum GB4 proliferation inhibition; series mostly up to 28.7 µM;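 further: parasite growth measured after 72 h incubation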; further: potency means the concentration at half of the fitted maximal effect;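 on activity change, negative = inhibition: 0% = vehicle DMSO and -100% = reference inhibitor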
# [7] = qHTS for differential inhibitors of proliferation of Plasmodium falciparum line 3D7 (AID 1876); further: potency means the concentration at half of the fitted maximal effect; settings: P. falciparum 3D7 proliferation inhibition; series mostly up to 28.7 µM
# [8] = qHTS for differential inhibitors of proliferation of Plasmodium falciparum line D10 (AID 1877); settings: series mostly up to 28.7 µM;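 further: parasites grown with compound for 72 h before DNA staining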; further: potency means the concentration at half of the fitted maximal effect;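 on activity change, negative = inhibition: plate controls were vehicle wells for no effect and reference inhibitor wells for full effect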
# [9] = target: Alpha-galactosidase A (Homo sapiens) (UniProt P06280); assay: Counterscreen for Glucocerebrosidase Inhibitors: qHTS Assay for Human alpha-Galactosidase at pH 4.5 (AID 992); settings: purified enzyme, fluorogenic substrate; series mostly up to 76.9 µM; further: 0% is about no effect
# Sequence of Alpha-galactosidase A (Homo sapiens) (P06280 whole entry, looked up): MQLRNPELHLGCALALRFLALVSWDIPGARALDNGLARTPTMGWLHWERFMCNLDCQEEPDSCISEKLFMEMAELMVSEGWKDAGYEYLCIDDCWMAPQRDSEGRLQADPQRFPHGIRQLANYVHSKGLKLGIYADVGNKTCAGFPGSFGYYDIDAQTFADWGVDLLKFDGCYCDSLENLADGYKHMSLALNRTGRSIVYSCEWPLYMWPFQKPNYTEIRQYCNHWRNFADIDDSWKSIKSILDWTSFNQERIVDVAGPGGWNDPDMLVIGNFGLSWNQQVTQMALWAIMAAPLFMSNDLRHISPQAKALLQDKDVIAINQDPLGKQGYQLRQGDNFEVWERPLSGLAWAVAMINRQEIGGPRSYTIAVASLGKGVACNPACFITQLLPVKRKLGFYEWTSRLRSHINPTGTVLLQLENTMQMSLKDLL
# Method in brief: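 Quantitative HTS: compounds tested from 0.7 nM up to 77 uM against 2 nM enzyme with 80 uM 4-MU alpha-D-galactopyranoside. The 20 min room-temperature reaction is stopped with 1M NaOH/1M glycine, pH 10.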
# [10] = target: alpha-glucosidase (Oryza sativa, rice) (UniProt Q653V4); assay: Counterscreen for Glucocerebrosidase Inhibitors: qHTS Assay for Rice alpha-Glucosidase at pH 5.0 (AID 997); settings: rice alpha-glucosidase enzyme activity; series mostly up to 76.9 µM;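 further: 0% = full activity with enzyme and -100% = basal without enzyme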
# Method in brief: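 Rice alpha-glucosidase (4 nM final) with 400 uM 4-methylumbelliferyl-alpha-D-glucopyranoside in citrate buffer pH 5.0, 20 min at room temperature, stopped at pH 10; fluorescence 365/440 nm, compounds 0.7 nM–77 uM, AC50 from Hill fits.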
# [11] = target: DNA repair nuclease/redox regulator APEX1 (Homo sapiens) (UniProt P27695); assay: qHTS Validation Assay for Inhibitors of the Human Apurinic/apyrimidinic Endonuclease 1 (APE1) (AID 1705;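 further: TAMRA fluorescence gain over two minutes as APE1 cuts a quenched THF abasic duplex; on the % scale 0 is the no-effect control and ±100 the full control effect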); settings: purified APE1 endonuclease activity, fluorescence, titration; series mostly up to 57.1 µM
# Sequence of DNA repair nuclease/redox regulator APEX1 (Homo sapiens) (P27695 whole entry, looked up): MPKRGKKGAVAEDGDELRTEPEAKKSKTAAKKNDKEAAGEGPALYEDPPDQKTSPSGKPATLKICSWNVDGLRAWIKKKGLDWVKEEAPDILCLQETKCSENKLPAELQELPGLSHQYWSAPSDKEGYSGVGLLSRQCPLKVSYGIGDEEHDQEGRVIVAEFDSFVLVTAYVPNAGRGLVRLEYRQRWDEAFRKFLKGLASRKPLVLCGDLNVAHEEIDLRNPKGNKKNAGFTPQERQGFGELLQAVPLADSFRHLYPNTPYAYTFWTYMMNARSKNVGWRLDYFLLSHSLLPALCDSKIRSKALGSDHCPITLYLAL
# Method in brief: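 Human APE1 was preincubated with compound for 15 min at room temperature, then 50 nM (final) THF-abasic double-stranded DNA substrate bearing 5'-TAMRA and 3'-BHQ-2 was added. Incision-driven fluorescence rise (ex 525/em 598 nm) was read kinetically.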
# [12] = measured here: cell count channel max response
# [13] = measured here: lipid channel max response
smiles,measurement,setting,value
O=C1NS(=O)(=O)c2ccccc21,"activity change, negative = inhibition",[1]; at 57.5 µM (top of the series),6.8% (inactive)
same,max response,[1]; [12],18.3%
same,max response,[1]; [13],29.2%
CC(C)(C(=O)O)c1ccc(C(O)CCCN2CCC(C(O)(c3ccccc3)c3ccccc3)CC2)cc1 (configuration not stated),outcome,[2],inactive
same,"activity change, negative = inhibition",[1]; at 57.5 µM (top of the series),2.57% (inactive) and -0.0758% (inactive)
same,max response,[1]; [12],23% and -17.7%
same,max response,[1]; [13],28% and -18.6%
same,Potency,[3],inactive
same,Potency,[4],inactive
same,Potency,[5],inactive
same,Potency,[6],inactive
same,Potency,[7],inactive
same,Potency,[8],inactive
NCC(=O)CCC(=O)O,"activity change, negative = inhibition",[1]; at 57.5 µM (top of the series),1.06% (inactive)
same,max response,[1]; [12],6.63%
same,max response,[1]; [13],10.2%
CCN(CC)CCOC(=O)C1(C2CCCCC2)CCCCC1,outcome,[9],inactive
same,outcome,[10],inactive
same,outcome,[2],inactive
same,"activity change, negative = inhibition",[1]; at 25.7 µM (top of the series),-3.18% (inactive)
same,"activity change, negative = inhibition",[1]; at 57.5 µM (top of the series),4.04% (inactive) and 0.569% (inactive)
same,max response,[1]; [12],0.165% and 5.59% and 10.8%
same,max response,[1]; [13],-2.15% and 9.9% and 9.37%
same,Potency,[11],inactive
same,Potency,[3],inactive
same,Potency,[4],inactive
same,Potency,[5],8.91 µM (active)
same,Potency,[6],14.1 µM (active)
same,Potency,[8],15.8 µM (active)
CNCC(O)c1ccc(O)c(O)c1 (configuration not stated),outcome,[2],inactive
same,Potency,[11],inactive
same,Potency,[3],inactive
same,Potency,[4],inactive
CC(CN1c2ccccc2Sc2ccccc21)N(C)C (configuration not stated),outcome,[2],inactive
same,"activity change, negative = inhibition",[1]; at 57.5 µM (top of the series),7.97% (inactive) and 1.76% (inactive)
same,max response,[1]; [12],24.2% and 6.53%
same,max response,[1]; [13],44.6% and 8.19%
same,Potency,[11],inactive
same,Potency,[3],inactive
same,Potency,[4],inactive
same,Potency,[5],7.08 µM (active)
same,Potency,[6],6.31 µM (active)
same,Potency,[7],14.1 µM (active)
same,Potency,[8],14.1 µM (active)
Cc1c(Cl)cccc1Nc1ccccc1C(=O)O,"activity change, negative = inhibition",[1]; at 25.7 µM (top of the series),-0.93% (inactive)
same,max response,[1]; [12],-6.86%
same,max response,[1]; [13],-11.8%
Cc1cc2c(cc1S(N)(=O)=O)S(=O)(=O)CCC2,"activity change, negative = inhibition",[1]; at 25.7 µM (top of the series),-2.69% (inactive)
same,max response,[1]; [12],5.71%
same,max response,[1]; [13],1.67%
c1ccc2c(CC3=NCCN3)cccc2c1,"activity change, negative = inhibition",[1]; at 25.7 µM (top of the series),-0.324% (inactive)
same,"activity change, negative = inhibition",[1]; at 57.5 µM (top of the series),4.27% (inactive)
same,max response,[1]; [12],-14.5% and 1.91%
same,max response,[1]; [13],-13.5% and 9.6%
Nc1ccc(S(=O)(=O)Nc2ccc(Cl)nn2)cc1,"activity change, negative = inhibition",[1]; at 25.7 µM (top of the series),0.129% (inactive)
same,"activity change, negative = inhibition",[1]; at 57.5 µM (top of the series),9.01% (inactive)
same,max response,[1]; [12],5.02% and 19.5%
same,max response,[1]; [13],5.1% and 34.7%
CC(COc1ccccc1)NC(C)C(O)c1ccc(O)cc1 (configuration not stated),"activity change, negative = inhibition",[1]; at 57.5 µM (top of the series),4.19% (inactive)
same,max response,[1]; [12],1.34%
same,max response,[1]; [13],8.74%
CC(C(O)c1ccc(O)cc1)N1CCC(Cc2ccccc2)CC1 (configuration not stated),"activity change, negative = inhibition",[1]; at 57.5 µM (top of the series),3.33% (inactive)
same,max response,[1]; [12],9.6%
same,max response,[1]; [13],16%
same,Potency,[11],inactive
same,Potency,[3],inactive
same,Potency,[4],inactive
same,Potency,[5],7.08 µM (active)
same,Potency,[6],3.98 µM (active)
same,Potency,[7],4.47 µM (active)
O=C(CCCN1CCN(c2ccccn2)CC1)c1ccc(F)cc1,"activity change, negative = inhibition",[1]; at 25.7 µM (top of the series),0.351% (inactive)
same,"activity change, negative = inhibition",[1]; at 57.5 µM (top of the series),15.3% (inactive)
same,max response,[1]; [12],-7.79% and 5.38%
same,max response,[1]; [13],-10.2% and 27.2%
CCN(CC)C(C)CN1c2ccccc2Sc2ccccc21 (configuration not stated),"activity change, negative = inhibition",[1]; at 57.5 µM (top of the series),2.47% (inactive)
same,max response,[1]; [12],-20.9%
same,max response,[1]; [13],-15.4%
